# MCF10A rerep = DNA re-replication induction in MCF 10a cells; 350,000 tested, 2.9% active; AID 624296; Potency, µM (top dose mostly 46.1 µM), inactives show top-dose activity, positive = re-replication, actives largely listed as activators; MCF 10A DNA re-replication, Hoechst nuclear intensity, 48 h; also: potency is read from the fitted curve at half-maximal effect; % of control where 0% means no effect; nearly all actives have a fitted effect of over 50% in size
# SW480 rereplic = induces DNA re-replication in SW480 colon adenocarcinoma cells. Potency, µM (top dose mostly 46.1 µM), inactives show at the top dose re-replication activation, usual class: activators. 340,000 tested, 1.8% active. AID 624297. SW480 DNA re-replication, Hoechst DNA content imaging, 48 h; also: potency is read from the fitted curve at half-maximal effect; % of control where 0% means no effect; nearly all actives have a fitted effect of over 55% in size
#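 SW480 cells exposed to compounds for 48 hr at 37 C, 5% CO2, then Hoechst-stained 40 min. Nuclear DNA content imaged by fluorescence scanning (405 nm excitation, 500-530 nm emission); re-replication scored as increased high-intensity nuclei.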
# ASM inhibitor = inhibitors of human secretory acid sphingomyelinase; P17405; placental ASM, HMU-PC fluorogenic substrate, 60 min; Potency, µM (doses to about 57.5 µM), for the others: at the top dose activity change, negative = inhibition, most hits filed as inhibitors; 340,000 tested, 0.006% active; AID 504937; also: potency is read from the fitted curve at half-maximal effect
# Target sequence (P17405 47-631 limits assumed): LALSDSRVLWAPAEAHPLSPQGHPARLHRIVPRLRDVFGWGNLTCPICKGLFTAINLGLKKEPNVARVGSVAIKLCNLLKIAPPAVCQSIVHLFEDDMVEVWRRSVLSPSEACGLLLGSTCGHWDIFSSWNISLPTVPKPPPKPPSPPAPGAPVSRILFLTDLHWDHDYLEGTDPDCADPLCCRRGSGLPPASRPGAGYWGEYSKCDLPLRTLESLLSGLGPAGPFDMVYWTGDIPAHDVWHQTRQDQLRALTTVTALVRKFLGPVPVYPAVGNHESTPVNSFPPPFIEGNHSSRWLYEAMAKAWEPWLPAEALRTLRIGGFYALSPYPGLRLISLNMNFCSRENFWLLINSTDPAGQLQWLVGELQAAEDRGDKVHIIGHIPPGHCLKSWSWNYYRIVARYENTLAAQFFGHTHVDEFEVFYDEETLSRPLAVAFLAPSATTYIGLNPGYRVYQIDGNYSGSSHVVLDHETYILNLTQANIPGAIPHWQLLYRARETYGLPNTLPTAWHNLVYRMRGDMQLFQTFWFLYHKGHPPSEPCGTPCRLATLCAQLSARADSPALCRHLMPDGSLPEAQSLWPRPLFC
#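 Human placenta-derived ASM enzyme was preincubated with compound for 10 minutes at room temperature, then given fluorogenic substrate HMU-PC0 (9 uM final) for 60 minutes at 37 °C; a pH 10 stop preceded fluorescence reading at Ex 386/Em 447 nm.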
# Giardia kill = kills Giardia lamblia; AID 540267; Giardia lamblia trophozoite viability; 340,000 tested, 0.15% active; activity change, % at 7.66 µM, hits read low; in the data active = activity change below about -80%; inconclusive = between about -30% and that limit;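 also: parasites exposed to compound for two days anaerobically before the ATP read; % is scaled to controls: 0 for no effect and ±100 for the full control effect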
#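 Luminescent ATP signal served as the viability read-out, measured 15-30 min after adding ATP detection reagent to trophozoites that had been incubated with compounds for 48 hrs at 37 deg C anaerobically at 100 cells/well.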
# KB-3-1 tox = kills parental KB-3-1 adenocarcinoma cells; KB-3-1 viability, CellTiter-Glo ATP luminescence, 72 h; Potency, µM (highest dose often 46.1 µM), actives largely listed as cytotoxic; 400,000 tested, 1.4% active; also: potency is read from the fitted curve at half-maximal effect; % is scaled to controls: 0 for no effect and ±100 for the full control effect; nearly all actives have a fitted effect of over 60% in size
#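 Here the drug-naive KB-3-1 line serves as comparator for MDR sub-line selectivity; cells received compound titrations, 72 h at 37 °C, then CellTiter-Glo readout.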
# KB-V1 cytotox = kills drug-selected multidrug resistant KB-V1 cells; 400,000 tested, 3.4% active; AID 1347076; Potency, µM (top dose mostly 46.1 µM), usual class: cytotoxic; KB-V1 MDR cells viability, CellTiter-Glo, 72 h; also: potency is read from the fitted curve at half-maximal effect; % is scaled to controls: 0 for no effect and ±100 for the full control effect; nearly all actives have a fitted effect of over 60% in size
#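 Drug-selected KB-V1 cells, grown in DMEM lacking phenol red with 10% FBS, receive compound titrations; after three days at 37 degrees C, surviving cell ATP is quantified by CellTiter-Glo luminescence and responses normalized and curve-fitted.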
# Starred values were filed as active, the others as inactive; i = inactive; ? = inconclusive; · = not tested or not shown; ! = repeats disagree. Sampled rows, rich in hits. Any-hit rate of the full collection: about 6.9%. Unless noted, calls follow the shape of the dose curve; as a rule, active = well fitted curve in the direction sought with a large enough effect; inconclusive = small, poorly fitted or top-dose-only effect, or another doubt; inactive = no such curve, though single readings can be large; an effect the other way counts as inactive or inconclusive.
SMILES,MCF10A rerep,SW480 rereplic,ASM inhibitor,Giardia kill,KB-3-1 tox,KB-V1 cytotox
Cc1c(C(=O)Nc2ccc3c(c2)OCO3)sc2ncn(CC(=O)N3CC(C)CC(C)C3)c(=O)c12 (centres undefined),8%,11%,0%,-4,i,i
COc1ccc(C#Cc2c(C=O)n(C)c3ccccc23)cc1,?,21µM*,431%,-5,?,i
Cc1ccc(CNC(=O)C(=O)NCCC2CCCCN2S(=O)(=O)c2ccc(C)cc2)cc1 (centres undefined),?,?,-3%,-2,i,3.7µM*
c1ccc(C(c2ccccc2)N2CCN(c3nc4ccccc4n4cnnc34)CC2)cc1,7.3µM*,2%,?,14,23µM*,9.2µM*
CC(=O)c1ccc(NC(=O)C2CCC(CNS(=O)(=O)c3ccc4c(c3)CCCC(=O)N4)CC2)cc1 (centres undefined),·,·,·,·,i,i
COc1ccc(N2CCN(C(=O)CNC(=O)Cc3ccc(Cl)cc3)CC2)cc1,?,?,2%,3,15µM*,10µM*
COc1ccc2oc(=O)c(C(=O)NCc3ccc(C)cc3)cc2c1,11%,-8%,192%,6,i,i
O[C@H]1CN(CC2CCCCC2)[C@@H](c2ccccc2)C[C@@H]1n1cc(C2CC2)nn1,·,·,·,·,i,?
Cc1cc(CN2CCN(CC(=O)Nc3cc(Cl)ccc3-n3cncn3)CC2)no1,-2%,?,4%,2,i,i
O=S(=O)(c1ccc(F)cc1)c1nc(-c2ccccc2F)oc1N1CCCCC1,16%,10%,-2%,2,i,3.7µM*
O=C/C=C/c1c(-c2ccccc2)cc2oc3ccccc3cc1-2,8.2µM*,?,-13%,-22,?,?
Cc1ccc(S(=O)(=O)N(CC(=O)NCCC2=CCCCC2)Cc2ccccc2F)cc1,?,?,0%,-3,i,?
CCc1ccc(-c2cc(C)no2)cc1S(=O)(=O)NCc1ccc(OC)cc1,·,·,·,·,3.3µM*,3.7µM*
Cc1cc2c(cc(C(=O)NCCCN3CCOCC3)n2Cc2ccc(Cl)cc2)o1,23µM*,18µM*,-4%,18,i,i
CCCNC(=O)c1ccc2c(c1)N=C(CCC)c1ccccc1S2,·,·,·,·,0.73µM*,i
COc1ccc(NC(=O)CN(C)S(=O)(=O)c2ccc3[nH]c4c(c3c2)CCCC4)cc1Cl,·,·,·,·,i,i
CC#CC[N+](C)(C)CCCCCCCCCCCC,?,?,-8%,-11,?,i
COc1cc2c(cc1OC)CN(C(=O)c1ccc3nc[nH]c3c1)CC2,8.2µM*,5.8µM*,1%,3,?,i
Nc1ccc(CSc2ccc(Cl)cc2)c(Cl)c1,21µM*,?,-2%,-8,i,i
Cc1cccc(N2CCN(C(=O)c3cccc(S(=O)(=O)N4CCCCC4)c3)CC2)c1C,15µM*,?,-10%,13,?,?
C=CCn1c(SCc2ccccc2Cl)nnc1-c1sc2nc(C)cc(C)c2c1N,10µM*,18µM*,398%,-8,i,i
COc1cccc(NC(=O)CN(CCc2ccccc2)S(=O)(=O)c2ccc(Cl)cc2)c1,·,·,·,·,i,i
COc1ccccc1N1CCN(C(c2ccccc2Cl)c2nnnn2C(C)(C)C)CC1 (centres undefined),27%,?,-4%,-4,?,?
